Source: ChEMBL document CHEMBL1961873, “Compounds: GSK PKIS; Assays: Nanosyn kinase panel” (2012)
Values joined by “and” are separate entries in the source; they are usually repeats but may differ in a detail not shown here. Equal values may be shown once.

Assays:
[1] = molecular target: Sphingosine kinase 1 (Homo sapiens) (UniProt Q9NYA1); details: at 1 µM;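 further: mean SPHK1 inhibition value reported from the GSK PKIS kinase panel screen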
[2] = molecular target: T1, Sphingosine kinase 2 (Homo sapiens) (UniProt Q9NRA0); details: at 0.1 µM
T1 sequence (whole entry): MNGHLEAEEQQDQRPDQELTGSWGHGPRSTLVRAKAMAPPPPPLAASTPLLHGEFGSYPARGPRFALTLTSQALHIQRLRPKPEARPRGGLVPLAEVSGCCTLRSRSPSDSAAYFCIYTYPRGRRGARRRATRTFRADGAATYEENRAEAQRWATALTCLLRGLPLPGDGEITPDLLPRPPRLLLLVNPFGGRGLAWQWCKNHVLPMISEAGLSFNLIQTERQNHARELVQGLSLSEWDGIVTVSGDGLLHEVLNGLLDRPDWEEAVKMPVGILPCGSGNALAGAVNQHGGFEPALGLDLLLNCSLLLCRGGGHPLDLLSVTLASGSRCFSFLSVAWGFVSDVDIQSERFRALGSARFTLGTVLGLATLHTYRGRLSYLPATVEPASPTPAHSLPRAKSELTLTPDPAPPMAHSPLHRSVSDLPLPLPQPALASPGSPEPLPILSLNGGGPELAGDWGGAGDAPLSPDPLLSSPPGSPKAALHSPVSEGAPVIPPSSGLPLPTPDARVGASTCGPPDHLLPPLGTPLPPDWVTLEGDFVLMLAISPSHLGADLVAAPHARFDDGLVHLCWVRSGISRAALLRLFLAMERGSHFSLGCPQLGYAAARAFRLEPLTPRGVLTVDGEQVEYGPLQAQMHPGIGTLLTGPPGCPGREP

[3] = molecular target: T1, Sphingosine kinase 2 (Homo sapiens); details: at 1 µM
[4] = molecular target: Casein kinase II subunit alpha (Homo sapiens) (UniProt P68400); details: at 0.1 µM
Chain of Casein kinase II subunit alpha (Homo sapiens) (P68400 whole entry, looked up): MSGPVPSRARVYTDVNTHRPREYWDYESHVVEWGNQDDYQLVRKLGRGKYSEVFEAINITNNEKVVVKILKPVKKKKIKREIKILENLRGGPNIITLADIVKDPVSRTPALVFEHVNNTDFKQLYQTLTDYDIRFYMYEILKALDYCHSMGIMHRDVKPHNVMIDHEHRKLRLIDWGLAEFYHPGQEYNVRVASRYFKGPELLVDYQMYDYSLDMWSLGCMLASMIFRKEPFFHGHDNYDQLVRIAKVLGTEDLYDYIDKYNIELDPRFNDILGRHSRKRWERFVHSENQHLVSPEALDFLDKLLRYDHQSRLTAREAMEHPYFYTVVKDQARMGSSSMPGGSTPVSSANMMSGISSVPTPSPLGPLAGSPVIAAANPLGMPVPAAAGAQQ

[5] = molecular target: Casein kinase II subunit alpha (Homo sapiens) (UniProt P68400); details: at 1 µM
[6] = molecular target: T2, Inhibitor of nuclear factor kappa-B kinase subunit alpha (Homo sapiens) (UniProt O15111); details: at 0.1 µM
T2 sequence (whole entry): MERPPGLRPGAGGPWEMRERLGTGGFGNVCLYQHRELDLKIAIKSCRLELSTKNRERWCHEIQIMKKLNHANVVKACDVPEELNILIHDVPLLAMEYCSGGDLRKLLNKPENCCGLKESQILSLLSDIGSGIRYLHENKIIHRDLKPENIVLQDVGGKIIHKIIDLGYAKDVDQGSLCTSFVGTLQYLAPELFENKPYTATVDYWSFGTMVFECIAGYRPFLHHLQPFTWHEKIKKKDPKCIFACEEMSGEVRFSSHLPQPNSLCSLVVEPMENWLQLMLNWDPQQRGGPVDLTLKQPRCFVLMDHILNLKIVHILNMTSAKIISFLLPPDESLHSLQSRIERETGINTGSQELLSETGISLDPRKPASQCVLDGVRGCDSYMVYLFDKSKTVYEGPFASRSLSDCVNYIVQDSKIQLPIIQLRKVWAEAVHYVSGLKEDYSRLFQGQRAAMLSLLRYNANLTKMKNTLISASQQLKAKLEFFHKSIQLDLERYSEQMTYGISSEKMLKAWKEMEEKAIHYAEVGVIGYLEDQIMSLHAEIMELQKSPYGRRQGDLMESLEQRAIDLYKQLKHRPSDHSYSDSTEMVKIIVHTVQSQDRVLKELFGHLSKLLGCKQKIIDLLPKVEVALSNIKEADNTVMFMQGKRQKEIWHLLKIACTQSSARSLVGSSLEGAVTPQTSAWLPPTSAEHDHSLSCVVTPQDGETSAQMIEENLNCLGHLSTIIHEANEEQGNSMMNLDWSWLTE

[7] = molecular target: T2, Inhibitor of nuclear factor kappa-B kinase subunit alpha (Homo sapiens); details: at 1 µM
[8] = molecular target: T3, Inhibitor of nuclear factor kappa-B kinase subunit beta (Homo sapiens) (UniProt O14920); details: at 0.1 µM
T3 sequence (whole entry): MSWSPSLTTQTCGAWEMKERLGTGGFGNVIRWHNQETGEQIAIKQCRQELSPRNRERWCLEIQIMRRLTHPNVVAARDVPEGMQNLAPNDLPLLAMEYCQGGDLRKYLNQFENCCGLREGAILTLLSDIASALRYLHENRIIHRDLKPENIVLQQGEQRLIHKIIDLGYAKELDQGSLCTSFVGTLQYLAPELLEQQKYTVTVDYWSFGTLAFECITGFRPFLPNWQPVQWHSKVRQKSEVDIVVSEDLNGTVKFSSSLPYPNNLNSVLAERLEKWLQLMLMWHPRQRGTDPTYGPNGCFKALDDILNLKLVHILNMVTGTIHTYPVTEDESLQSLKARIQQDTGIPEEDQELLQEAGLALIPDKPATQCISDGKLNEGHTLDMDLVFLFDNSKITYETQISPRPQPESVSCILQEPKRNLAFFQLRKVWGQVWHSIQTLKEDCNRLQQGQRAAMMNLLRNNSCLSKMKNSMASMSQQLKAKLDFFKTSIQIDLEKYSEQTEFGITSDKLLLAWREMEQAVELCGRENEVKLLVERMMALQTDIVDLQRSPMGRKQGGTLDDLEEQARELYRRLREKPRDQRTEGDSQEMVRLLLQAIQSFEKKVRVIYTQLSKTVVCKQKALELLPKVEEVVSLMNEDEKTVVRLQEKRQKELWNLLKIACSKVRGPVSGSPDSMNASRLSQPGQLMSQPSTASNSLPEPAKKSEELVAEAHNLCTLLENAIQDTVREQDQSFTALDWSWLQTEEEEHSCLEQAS

[9] = molecular target: T3, Inhibitor of nuclear factor kappa-B kinase subunit beta (Homo sapiens); details: at 1 µM
[10] = molecular target: T4, Inhibitor of nuclear factor kappa-B kinase subunit epsilon (Homo sapiens) (UniProt Q14164); details: at 0.1 µM;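 further: mean inhibition of IKKε reported, from the GSK PKIS dataset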
T4 sequence (whole entry): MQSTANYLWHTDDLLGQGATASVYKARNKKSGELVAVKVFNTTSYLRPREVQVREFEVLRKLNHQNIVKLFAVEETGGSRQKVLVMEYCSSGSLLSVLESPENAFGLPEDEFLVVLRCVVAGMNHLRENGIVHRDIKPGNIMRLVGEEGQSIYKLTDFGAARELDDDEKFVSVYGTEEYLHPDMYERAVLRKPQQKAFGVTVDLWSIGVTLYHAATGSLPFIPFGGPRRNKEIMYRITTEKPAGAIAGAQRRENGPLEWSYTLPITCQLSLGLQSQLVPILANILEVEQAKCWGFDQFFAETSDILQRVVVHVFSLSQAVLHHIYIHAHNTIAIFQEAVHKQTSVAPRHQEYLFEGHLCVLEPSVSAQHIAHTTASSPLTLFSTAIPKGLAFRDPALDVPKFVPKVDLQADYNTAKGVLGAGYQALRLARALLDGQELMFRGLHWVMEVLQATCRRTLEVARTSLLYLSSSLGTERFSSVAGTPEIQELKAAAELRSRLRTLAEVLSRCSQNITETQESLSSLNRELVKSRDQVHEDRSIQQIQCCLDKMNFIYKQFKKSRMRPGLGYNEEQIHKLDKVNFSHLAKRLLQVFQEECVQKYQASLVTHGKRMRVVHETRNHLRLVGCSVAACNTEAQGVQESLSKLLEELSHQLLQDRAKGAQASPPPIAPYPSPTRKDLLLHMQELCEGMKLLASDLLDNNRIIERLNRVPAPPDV

Chain of Sphingosine kinase 1 (Homo sapiens) (Q9NYA1 whole entry): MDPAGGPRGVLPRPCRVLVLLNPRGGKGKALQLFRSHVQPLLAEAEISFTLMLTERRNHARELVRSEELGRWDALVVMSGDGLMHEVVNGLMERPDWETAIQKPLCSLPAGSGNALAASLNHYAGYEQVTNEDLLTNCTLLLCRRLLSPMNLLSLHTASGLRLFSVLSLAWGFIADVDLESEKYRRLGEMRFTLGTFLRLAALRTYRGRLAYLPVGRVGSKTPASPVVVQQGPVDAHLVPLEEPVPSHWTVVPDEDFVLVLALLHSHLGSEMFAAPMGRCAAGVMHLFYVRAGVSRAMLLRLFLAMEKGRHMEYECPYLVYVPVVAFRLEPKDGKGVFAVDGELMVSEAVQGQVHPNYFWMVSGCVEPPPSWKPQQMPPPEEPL

SMILES	inhibition [1]	inhibition [2]	inhibition [3]	inhibition [4]	inhibition [5]	inhibition [6]	inhibition [7]	inhibition [8]	inhibition [9]	inhibition [10]
CN(c1ccc(NC(=O)NCCN2CCOCC2)cc1)c1ccnc(Nc2ccc(CS(C)(=O)=O)cc2)n1	7.75%	0.36%	0.38%	5.71%	11.9%	10.9%	8%	3.48%	3.83%	3.55%
Cc1cc(O)cc(C)c1/C=C/c1cncc(C(N)=O)c1	-2.84%	0.32%	0.47%	2%	1.41%	7.66%	1.26%	1.7%	1.13%	1.74%
Cc1ccc(-c2cc3c(NC(=O)C4CC4)ncnc3o2)cc1	-8.41%	-0.23%	-0.24%	2.02%	10.8%	4.84%	1.2%	2.98%	4.2%	4.06%
CN1CCC(C(=O)Nc2n[nH]c3nc(-c4ccc(O)cc4)c(Br)cc23)CC1	0.24% and -1.35%	0.67% and 1.32%	1.49% and 0%	6.41% and 0.96%	13.3% and 1.03%	1.72% and -1.22%	-1.54% and 2.39%	6.9% and 3.32%	12.8% and 4.3%	8.54% and 3.19%
COc1cc(N2CCN(C(C)C)CC2)ccc1Nc1nc(Nc2cccc3ncccc23)c2cc[nH]c2n1	-2%	0%	-0.78%	1.04%	1.8%	4.1%	-3.72%	1.05%	-2.01%	-1.3%
CS(=O)(=O)CCNCc1ccc(-c2ccc3ncnc(Nc4ccc(OCc5ccccc5)cc4)c3c2)o1	-3.83%	-0.85%	0.16%	9.29%	3.86%	4.92%	3.98%	5.26%	5.3%	5.66%
COc1cc(Nc2ncc(-c3ccccc3)o2)cc(OC)c1	2.45%	-0.24%	-0.57%	3.79%	3.91%	2.7%	4.19%	4.63%	7.8%	12.6%
COC(=O)Nc1nc2ccc(Oc3ccc(NC(=O)Nc4cc(C(F)(F)F)ccc4F)cc3)cc2s1	-3.33%	0.51%	-0.44%	-0.3%	1.75%	4.91%	-0.96%	3.58%	-1.14%	-0.11%
CS(=O)(=O)Nc1ccc(-c2cc(-c3ccccc3)cc(C(N)=O)c2N)cc1	2.51%	-0.04%	-0.67%	0.89%	2.26%	1.46%	4.19%	6.82%	27.4%	0.29%
NS(=O)(=O)c1ccc(N/N=C2\C(=O)Nc3ccc(C(=O)NCc4ccncc4)cc32)cc1	0.35%	2.9%	-0.04%	4.7%	13.1%	2.72%	0.67%	5.86%	5.23%	14.4%
O=C(O[C@H]1CN[C@H](C#Cc2cc3ncnc(Nc4ccc(OCc5cccc(F)c5)c(Cl)c4)c3s2)C1)N1CCOCC1	-2.17%	0.46%	-2.18%	4.85%	11.5%	6.35%	6.72%	8.43%	11.1%	8.36%
NC(=O)c1ccc2c(-c3ccnc(NCCCO)n3)c(-c3ccc(F)cc3)nn2c1	-1.09%	0.78%	-0.19%	3.49%	3.53%	8.35%	4.86%	7.11%	2.1%	4.91%
COc1cccc(-n2ncc3c(N/N=C/c4ccc(C(=O)NCCN(C)C)cc4)ncnc32)c1	0.56%	0.23%	1.39%	31%	62.2%	1.29%	4.43%	1.09%	0.86%	-1.79%
Cc1cc(O)cc(C)c1/C=C/c1cncc(C(=O)OC(C)(C)C)c1	-1.82%	0.51%	0%	4.48%	7.86%	2.35%	1.81%	2.36%	2.32%	4.19%
O=C(Nc1n[nH]c2nnc(-c3cccnc3)cc12)C1CC1	-2.26%	-0.36%	-1.77%	3.14%	5.42%	0.84%	-0.73%	1.55%	1.04%	-2.46%
COC(=O)Nc1nc2cc(Oc3ccc(NC(=O)Nc4ccccc4)cc3)ccc2[nH]1	3.1%	-0.28%	0.5%	1.57%	7.67%	10.9%	8.6%	4.21%	5.49%	5.85%
Cc1nnc(-c2cccc(-c3ccc(C(=O)NCC4CC4)cc3)c2)o1	-1.04%	0.67%	-1.45%	5.98%	8.99%	-9.01%	-3.16%	6.42%	5.6%	7.79%
CC1=C(C(=O)Nc2ccc3[nH]ncc3c2)C(c2ccc(F)cc2)N=C(c2ccc(C(F)(F)F)nc2)N1 (stereo not given)	2.01%	0%	-2.07%	2.45%	2.14%	7.64%	-0.7%	2.1%	-0.37%	2.04%
Cc1c2ccc(N(C)c3ccnc(Nc4cccc(S(N)(=O)=O)c4)n3)cc2nn1C	1.41%	-0.17%	0%	0.52%	0.25%	7.99%	3.93%	5.79%	5.44%	4.78%
COc1ccc2ncn(-c3cc(O[C@H](C)c4ccccc4C(F)(F)F)c(C(N)=O)s3)c2c1	2.4%	-0.06%	-2.97%	-0.88%	5.02%	3.24%	-5.63%	-5.7%	1.93%	-0.98%
Nc1ncnc2occ(-c3ccc(NC(=O)Nc4cc(C(F)(F)F)ccc4F)cc3)c12	-0.65% and 1.59%	-1.33% and 0%	11.6% and 0%	2.39% and -3.9%	6.35% and 0.16%	5.79% and 7.04%	6.73% and 11.3%	1.45% and -2.16%	2.13% and 1.62%	1.57% and 0.44%
c1ccc(-c2n[nH]cc2-c2ccnc(-c3ccc(OCCn4ccnc4)cc3)c2)nc1	-1.64%	-0.27%	0.04%	1.26%	2.53%	4.99%	3.64%	0.37%	-0.43%	0.86%
CS(=O)(=O)Nc1ccc(-c2ccc3c(NC(=O)C4CC4)n[nH]c3c2)cc1	-3.21%	1.2%	0%	2.09%	0.41%	6.65%	-3.42%	3.69%	1.2%	-0.23%
